Molecules are shown by their SMILES. “And” between values parts separate entries of the source, which are not always exact repeats. Identical values can stand only once. Records with an inconclusive call do not appear. The source made the active and inactive calls. Calls come from the whole dose curve; as a rule, active = well fitted curve in the direction sought with a large enough effect; inconclusive = small, poorly fitted or top-dose-only effect, or another doubt; inactive = no such curve, though single readings can be large; an effect the other way counts as inactive or inconclusive.

Tested on in one assay: not listed separately
Briefly: qHTS of pediatric cancer cell lines to identify multiple opportunities for drug repurposing: Confirmatory screen for Rh30 cells (AID 1347126). Note: % is set by controls: 0 for no effect and ±100 for the full control effect; nearly all actives have a fitted effect of over 55% in size. The note with it: Rh30 rhabdomyosarcoma cell viability; series mostly up to 45.9 µM; activity change, negative = cytotoxic: at the top concentration. The procedure, abridged:
(§1)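 Cells (500-1,000/well) in growth media were settled 5 h at 37 degrees C, then given compounds for 48 h. Viability was read as CellTiter-Glo luminescence. Primary runs used MIPE at 11 points (0.78 nM-46 µM) and NPC at 8 points (0.59 nM-46 µM); follow-ups used 11 points.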
Regarding `Cc1ccc2nc(N)[nH]c(=O)c2c1Sc1ccncc1`, the “activity change, negative = cytotoxic” value is -10.1% (inactive).

As to `O=C1N=C(O)CN1/N=C/c1ccc(-c2ccc([N+](=O)[O-])cc2)o1`, the “activity change, negative = cytotoxic” value was -2.58% (inactive).

As to `CCN(CC)CCNC(=O)c1cc(Cl)c(N)cc1OC`, the “activity change, negative = cytotoxic” value is 11.1% (inactive).

As for `O=c1cc[nH]c(=S)[nH]1`, the “activity change, negative = cytotoxic” value is 0% (inactive).

In the case of `C[C@](N)(Cc1ccc(O)cc1)C(=O)O`, the activity change, negative = cytotoxic is 0% [at 5.01 µM] (inactive).

Tested on in a further assay: not listed separately
Briefly: qHTS of pediatric cancer cell lines to identify multiple opportunities for drug repurposing: Confirmatory screen for Saos-2 cells (AID 1347127).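 Note: plate controls were DMSO for no effect and bortezomib for full effect; nearly all actives have a fitted effect of over 60% in size.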 As to conditions: Saos-2 osteosarcoma cell viability; series mostly up to 45.9 µM; activity change, negative = cytotoxic: at the top concentration. The procedure, abridged:
as §1
In the case of `O=C(O)CN1C(=O)c2cccc3cccc(c23)C1=O`, the “activity change, negative = cytotoxic” value was -21.4% (inactive).

For the compound `O=C1N=C(O)CN1/N=C/c1ccc(-c2ccc([N+](=O)[O-])cc2)o1`, the “activity change, negative = cytotoxic” value was -10.7% (inactive).

Take `CCN(CC)CCNC(=O)c1cc(Cl)c(N)cc1OC`: the “activity change, negative = cytotoxic” value is 18.6% (inactive).

Consider `O=c1cc[nH]c(=S)[nH]1`, for which the “activity change, negative = cytotoxic” value was 3.41% (inactive).

On to `C[C@](N)(Cc1ccc(O)cc1)C(=O)O`, for which the activity change, negative = cytotoxic was 17.6% [at 5.01 µM] (inactive).

Tested on in the next assay: not listed separately
Briefly: qHTS of pediatric cancer cell lines to identify multiple opportunities for drug repurposing: Confirmatory screen for OHS-50 cells (AID 1347128).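 Note: compound exposure lasted 48 h at 37 degrees C; % is set by controls: 0 for no effect and ±100 for the full control effect; nearly all actives have a fitted effect of over 55% in size.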 The note with it: OHS-50 osteosarcoma cells viability; series mostly up to 45.9 µM; activity change, negative = cytotoxic: at the top concentration. An excerpt:
Drug repurposing or repositioning has been offered as a strategy for drug development in oncology programs. This approach has special potential for childhood cancers and other rare or orphan diseases, where the expected return on new drug development has been a disincentive to pharmaceuticals.
In this project we exploit the poly-pharmacology of drugs to discover new indications via phenotypic screening of a panel of 19 well-characterized cell lines derived from solid tumors seen in children and adolescents. The goal is to identify approved drugs with previously unrecognized anticancer properties that has the potential to reveal new mechanisms and biological processes involved in carcinogenesis or drug resistance. We employed a titration-based paradigm (quantitative high-throughput screening or qHTS), where all compounds were tested at multiple concentrations for their effect on cell viability. Concentration-response curves (CRCs) were derived directly from the primary screen, and both potency and efficacy values were used to identify compounds with robust bioactivity profiles. We screened the NIH Chemical Genomics Center (NCGC) Pharmaceutical Collection (NPC) and Mechanism Interrogation Plate (MIPE) small molecule collections of approved and investigational compounds against these cell lines; and measured metabolically active cells after 48 hours of compound treatment as a proxy for cell viability.
Assay Submitter: Nathalia J. Martinez, National Center for Advancing Translational Sciences, National Institutes of Health, Rockville, MD, USA; email: natalia.martinez@nih.gov
[1] Shen, M et al. Quantitative high-throughput phenotypic screening of pediatric cancer cell lines identifies multiple opportunities for drug repurposing. Oncotarget 2017 Dec 19;9(4):4758-4772. PMID 29435139. […]
Cells were assayed in growth media at a density of 500-1,000 cells/well. […] After a 15 min incubation at room temperature, samples were analyzed for luminescence intensity using a ViewLux High-throughput CCD imager equipped with clear filters.
Consider `O=C1N=C(O)CN1/N=C/c1ccc(-c2ccc([N+](=O)[O-])cc2)o1`, for which the “activity change, negative = cytotoxic” value is -8.5% (inactive).

Take `CCN(CC)CCNC(=O)c1cc(Cl)c(N)cc1OC`: the “activity change, negative = cytotoxic” value was 1.61% (inactive).

Turning to `C[C@@H]1C[C@H]2[C@@H]3C[C@H](F)C4=CC(=O)C=C[C@]4(C)[C@@]3(F)[C@@H](O)C[C@]2(C)[C@@]1(O)C(=O)CO`, the “activity change, negative = cytotoxic” value is 0.211% (inactive).

Tested on in another assay: not listed separately
Briefly: qHTS of pediatric cancer cell lines to identify multiple opportunities for drug repurposing: Confirmatory screen for SK-N-SH cells (AID 1347129).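 Note: cells exposed to compound for 48 h before viability read; plate controls were DMSO for no effect and bortezomib control for full effect; nearly all actives have a fitted effect of over 60% in size.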 The note with it: SK-N-SH neuroblastoma cell viability; series mostly up to 46.1 µM; activity change, negative = cytotoxic: at the top concentration. The gist of the method:
as §1
Consider `O=C(O)CN1C(=O)c2cccc3cccc(c23)C1=O`, for which the “activity change, negative = cytotoxic” value was -3.69% (inactive).

Consider `O=C1N=C(O)CN1/N=C/c1ccc(-c2ccc([N+](=O)[O-])cc2)o1`, for which the “activity change, negative = cytotoxic” value was 7.58% (inactive).

Consider `CCN(CC)CCNC(=O)c1cc(Cl)c(N)cc1OC`, for which the “activity change, negative = cytotoxic” value is -7.82% (inactive).

On to `C[C@@H]1C[C@H]2[C@@H]3C[C@H](F)C4=CC(=O)C=C[C@]4(C)[C@@]3(F)[C@@H](O)C[C@]2(C)[C@@]1(O)C(=O)CO`, for which the “activity change, negative = cytotoxic” value was 3.17% (inactive).

For the compound `O=c1cc[nH]c(=S)[nH]1`, the “activity change, negative = cytotoxic” value was -1.24% (inactive).

For the compound `C[C@](N)(Cc1ccc(O)cc1)C(=O)O`, the activity change, negative = cytotoxic is 11.7% [at 5.03 µM] (inactive).

For another assay, the target named is N-terminal Xaa-Pro-Lys N-methyltransferase 1 (Homo sapiens) (UniProt Q9BV86). Briefly: qHTS Assay for Inhibitors of N-terminal methyltransferase 1 (NTMT1): LOPAC validation of the NTMT1 SAHH-coupled ThioGlo3 Assay (AID 1347143). For activity change, negative = inhibition: % is set by controls: 0 for no effect and ±100 for the full control effect.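 Note: SAH from peptide methylation measured as thiol fluorescence via SAHH coupling and ThioGlo3; nearly all actives have a fitted effect of over 70% in size.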 Note: potency is the fitted concentration of half-maximal effect. The note with it: recombinant NTMT1, SAHH-coupled ThioGlo3 fluorescence; series mostly up to 114 µM; activity change, negative = inhibition: at the top concentration. The procedure, abridged: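 In this qHTS pilot against the LOPAC set, 125nM NTMT1 met compounds tested at multiple concentrations, and fluorescence was normalized to background.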
Chain of N-terminal Xaa-Pro-Lys N-methyltransferase 1 (Homo sapiens) (Q9BV86 whole entry, looked up): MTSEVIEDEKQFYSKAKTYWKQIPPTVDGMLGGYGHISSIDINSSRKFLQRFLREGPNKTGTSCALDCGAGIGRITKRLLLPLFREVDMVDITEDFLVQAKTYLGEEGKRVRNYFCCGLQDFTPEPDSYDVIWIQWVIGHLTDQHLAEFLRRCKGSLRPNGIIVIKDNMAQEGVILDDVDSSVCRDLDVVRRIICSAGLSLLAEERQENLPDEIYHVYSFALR
For `CCN(CC)CCNC(=O)c1cc(Cl)c(N)cc1OC`, the “activity change, negative = inhibition” value was -24% (inactive).

With `NC(=O)c1ncn([C@@H]2O[C@H](CO)[C@@H](O)[C@H]2O)n1`, the “activity change, negative = inhibition” value is -5.53% (inactive).

With `CC(C)c1c(C(=O)Nc2ccccc2)c(-c2ccccc2)c(-c2ccc(F)cc2)n1CC[C@@H](O)C[C@@H](O)CC(=O)O`, the “activity change, negative = inhibition” value was -8.23% (inactive).

In the case of `CNCC(O)c1ccc(O)c(O)c1` (centres undefined), the “activity change, negative = inhibition” value was -9.95% (inactive).

Regarding `CN(C)CC[C@@H](c1ccc(Cl)cc1)c1ccccn1`, the “activity change, negative = inhibition” value is -13.8% (inactive).

With `COCCOC(=O)C1=C(C)NC(C)=C(C(=O)OC/C=C/c2ccccc2)C1c1cccc([N+](=O)[O-])c1` (centres undefined), the “activity change, negative = inhibition” value is -8.2% (inactive).

On to `C=Cc1c(C)c2cc3[nH]c(cc4nc(cc5nc(cc1[nH]2)C(C)=C5CCC(=O)O)C(CCC(=O)O)=C4C)c(C)c3C=C`, for which the Potency was 39.8 µM (active).

With `C[C@]12CC[C@@H]3c4ccc(O)cc4CC[C@H]3[C@@H]1CCC2=O`, the “activity change, negative = inhibition” value is -18.3% (inactive).

On to `N=c1c[n+](N2CCOCC2)[n-]o1`, for which the Potency is 44.7 µM (active) and 50.1 µM (active).

With `OCc1cc(C(O)CNCCCCCCOCCCCc2ccccc2)ccc1O` (centres undefined), the Potency was 56.2 µM (active).

In the case of `CC(C)C(=O)c1c(C(C)C)nn2ccccc12`, the “activity change, negative = inhibition” value was -21.8% (inactive).

As to `Cc1cc(N)c2ccccc2[n+]1CCCCCCCCCC[n+]1c(C)cc(N)c2ccccc21`, the Potency is 39.8 µM (active).

With `CC1=C(CC(=O)O)c2cc(F)ccc2/C1=C\c1ccc(S(C)(=O)=O)cc1`, the “activity change, negative = inhibition” value is -25% (inactive).

As to `CCN(CC)C(C)CN1c2ccccc2Sc2ccccc21` (centres undefined), the Potency was 25.1 µM (active).

On to `COC(=O)C1=C(C)NC(C)=C(C(=O)OC)C1c1ccccc1[N+](=O)[O-]`, for which the Potency is 12.6 µM (active).
